# PubChem BioAssay
# The source made the active and inactive calls.
# How the values were obtained:
# [1] = tested on: XIP peptide (Xip251-270) binding; test: XIP fragment 251-270 binding compounds – biochemical, small-molecule microarray, fluorescence 635/667 nm, 0.1 µg/mL protein, primary screen (AID 1182); conditions: fluorescent protein binding, 635 nm, higher = more signal, called active from +8 up or from −8 down
# XIP peptide (Xip251-270) = test: compounds binding XIP fragment 251-270 – biochemical, small-molecule microarray, fluorescence 635/667 nm, 0.5 µg/mL protein, primary screen (AID 1183); conditions: fluorescence 635 nm, higher = more signal
# [2] = blood-stage malaria parasite viability loss – strain 3D7, DAPI fluorescence, 100 nL, primary screen (AID 1184);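 also: parasites grown inside human red blood cells in medium with human serum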; conditions: P. falciparum 3D7 growth, 3 d, higher = more signal
# [3] = target: Homeobox protein Hox-A13 (Mus musculus) (UniProt Q62424); test: disruptors of Hoxa13 oligonucleotide interaction – biochemical, fluorescence polarization, labeled oligonucleotide, primary screen (AID 1185); conditions: Hoxa13:DNA binding, 15 min, higher = more signal, called active from +8 up or from −8 down
# Chain of Homeobox protein Hox-A13 (Mus musculus) (Q62424 whole entry, looked up): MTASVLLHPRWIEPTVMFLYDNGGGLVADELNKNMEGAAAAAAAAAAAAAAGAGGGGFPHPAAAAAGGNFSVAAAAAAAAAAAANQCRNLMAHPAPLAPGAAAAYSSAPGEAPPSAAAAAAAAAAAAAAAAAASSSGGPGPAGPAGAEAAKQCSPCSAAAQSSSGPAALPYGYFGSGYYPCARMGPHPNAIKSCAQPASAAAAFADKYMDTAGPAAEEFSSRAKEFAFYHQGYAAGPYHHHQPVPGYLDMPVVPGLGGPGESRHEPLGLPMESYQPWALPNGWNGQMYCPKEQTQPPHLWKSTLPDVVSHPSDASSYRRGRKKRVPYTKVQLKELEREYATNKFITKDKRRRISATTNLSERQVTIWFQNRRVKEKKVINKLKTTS
Compound,composite z-score [1],composite z-score (XIP peptide (Xip251-270)),z-score [2],z-score [3]
CCN1C(=O)[C@H]2[C@H]3[C@H](O)[C@H](O)CC(=NO[C@H](C)c4cn([C@H](CO)Cc5ccccc5)nn4)[C@@H]3CC[C@H]2C1=O,1.66 (inactive),0.722,1.44,-2.36 (inactive)
C[C@@H]1CC[C@H]2C(=O)O[C@@H](CN=[N+]=[N-])CN2[C@H]1c1ccc(Br)cc1,0.223 (inactive),0.688,-1.72,-0.917 (inactive)
COC(=O)CC=C[C@@H](C)[C@@H](C=NOC[C@@H](C)[C@H](OCc1ccccc1)C(C)C)OC,0.0918 (inactive),-0.0012,-0.469,-3.36 (inactive)
COC(=O)[C@H](C)NC(=O)CCC1CC(OC(=O)NCc2cccc3ccccc23)CC2(CCCC(COC(=O)NCCC(C)C)O2)O1 (stereo partly drawn),-0.477 (inactive),0.468,-1.57,-5.31 (inactive)
CON=C(C)CCN1CCCc2nc(C)c(C)cc21,-0.0879 (inactive),0.428,-0.18,-7.51 (inactive)
CC(=O)OC[C@H]1O[C@H](CCON=C(C)CCN2CCCc3nc(C)c(C)cc32)C=C[C@@H]1OC(C)=O,0.36 (inactive),0.651,-1.47,-6.43 (inactive)
C=CC[C@@H]1C=CC(ON=C(C)C)[C@@H](CO)O1 (stereo partly drawn),-0.649 (inactive),-0.0372,0.367,2.62 (inactive)
CC(=O)OC[C@H]1O[C@@H](ON=C(C)CCC(=O)OC[C@H]2O[C@H](C#Cc3ccccc3)C=C[C@@H]2Oc2ccc(C)cc2)[C@H](OC(C)=O)[C@@H](OC(C)=O)[C@@H]1OC(C)=O,0.0771 (inactive),0.625,-0.713,-3.79 (inactive)
C#CCCCON=C1[C@H]2CCn3c(=O)n(Cc4cc5c(cc4Cl)OCO5)c(=O)n3[C@H]2[C@H](O)[C@@H]2O[C@H]12,-0.18 (inactive),0.278,-0.579,-0.911 (inactive)
O=C1[C@H]2[C@H]3[C@H](O)[C@H](O)CC(=NO[C@@H]4O[C@H](CO)[C@@H](O)[C@H](O)[C@H]4O)[C@H]3CC[C@H]2C(=O)N1c1ccc(F)cc1F,0.391 (inactive),0.502,-0.652,-7.01 (inactive)
CC(C)=NO[C@H](C)c1cn([C@@H]2COC[C@H]2O)nn1,0.496 (inactive),0.0358,0.672,0.141 (inactive)
CC(=O)OC[C@H]1O[C@@H](ON=C(C)CCN2CCCCc3nc(C)c(C)cc32)[C@H](OC(C)=O)[C@@H](OC(C)=O)[C@@H]1OC(C)=O,-0.0733 (inactive),0.566,-0.98,-3.93 (inactive)
